We go through 44 molecules from article PMC4336329 (PLoS ONE, 2015).

Hit rate of the full screen: of about 310,000 compounds, about 14,000 (4.5%) showed an effect of 50% or more. Effects have a minus sign here. The list comes from a sample in which strong results are over-represented; it also holds similar structures and randomly drawn compounds.
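Note: peak tail current of the secondary pulse compared with the same well before compound.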

The target of the test is human ether-à-go-go-related gene (hERG) potassium channel (human, UniProt Q12809). Briefly: primary screen, population patch clamp on CHO cells stably expressing hERG; higher = less effect of the substance.
Sequence of human ether-à-go-go-related gene (hERG) potassium channel (Q12809 whole entry, looked up): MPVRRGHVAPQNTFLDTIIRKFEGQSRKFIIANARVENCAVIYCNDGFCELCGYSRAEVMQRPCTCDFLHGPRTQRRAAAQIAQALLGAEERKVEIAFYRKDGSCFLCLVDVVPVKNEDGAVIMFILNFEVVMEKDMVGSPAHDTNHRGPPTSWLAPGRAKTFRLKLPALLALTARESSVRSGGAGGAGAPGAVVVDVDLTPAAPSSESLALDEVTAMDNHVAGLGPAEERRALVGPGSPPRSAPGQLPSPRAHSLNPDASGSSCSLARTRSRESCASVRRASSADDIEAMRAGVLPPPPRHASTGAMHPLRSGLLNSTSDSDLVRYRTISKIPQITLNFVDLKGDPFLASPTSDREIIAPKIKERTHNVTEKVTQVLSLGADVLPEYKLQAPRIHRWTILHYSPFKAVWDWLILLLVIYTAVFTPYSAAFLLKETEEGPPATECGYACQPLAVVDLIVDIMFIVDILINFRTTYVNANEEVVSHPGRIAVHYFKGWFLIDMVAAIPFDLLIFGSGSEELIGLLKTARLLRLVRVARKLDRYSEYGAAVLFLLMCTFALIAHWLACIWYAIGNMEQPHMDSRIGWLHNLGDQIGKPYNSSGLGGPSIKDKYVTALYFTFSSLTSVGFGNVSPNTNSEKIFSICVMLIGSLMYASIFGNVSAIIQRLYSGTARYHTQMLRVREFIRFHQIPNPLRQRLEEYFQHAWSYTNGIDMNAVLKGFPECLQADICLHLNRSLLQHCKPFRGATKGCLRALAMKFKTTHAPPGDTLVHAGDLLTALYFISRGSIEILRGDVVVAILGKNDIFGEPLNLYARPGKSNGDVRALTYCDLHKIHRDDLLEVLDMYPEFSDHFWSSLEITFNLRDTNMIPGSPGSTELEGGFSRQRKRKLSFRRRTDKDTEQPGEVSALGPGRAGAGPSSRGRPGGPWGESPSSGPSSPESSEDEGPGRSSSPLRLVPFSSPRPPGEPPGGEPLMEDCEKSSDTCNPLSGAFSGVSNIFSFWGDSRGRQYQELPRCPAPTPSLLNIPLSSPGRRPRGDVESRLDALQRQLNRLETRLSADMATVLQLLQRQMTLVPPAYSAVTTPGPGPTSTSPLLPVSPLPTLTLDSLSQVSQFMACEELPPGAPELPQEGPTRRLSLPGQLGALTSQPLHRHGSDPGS
Consider `Cc1cccc(CC(=O)N2CCC(N3CCC(C(=O)N4CCOCC4)CC3)CC2)c1`, for which the “hERG current change (%, negative = inhibition) at 10uM” value is recorded as 0.701%. As to `O=C(OCC#CCSc1nnc(-c2ccncc2)o1)c1cccs1`, the “hERG current change (%, negative = inhibition) at 10uM” value was -53.2%.

Consider `C=CCN1C(=O)/C(=C\c2ccc(Oc3nc(N4CCOCC4)nc(N4CCOCC4)n3)c(OC)c2)SC1=S`, for which the “hERG current change (%, negative = inhibition) at 10uM” value is given as 15.9%. In the case of `COc1cccc(/C=C/C(=O)NCCc2ccc(OC)c(OC)c2)c1`, the “hERG current change (%, negative = inhibition) at 10uM” value is reported as -16.3%. For the molecule `CC(C)C[C@H]1CN=C(N(C)C)N1CCCCc1ccccc1`, the “hERG current change (%, negative = inhibition) at 10uM” value is recorded as -64.7%. Regarding `CCc1ccccc1NC(=O)CN1CCN(C(=O)CNC(=O)c2ccccc2F)CC1`, the “hERG current change (%, negative = inhibition) at 10uM” value was found to be -13.5%. On to `COc1ccc(OC)c(Nc2cc(-c3ccccc3)nc(N)n2)c1`, for which the “hERG current change (%, negative = inhibition) at 10uM” value was -55.9%.

On to `CC(C)CNc1nc(Oc2ccc(=O)[nH]n2)nc(N2CCOCC2)n1`, for which the “hERG current change (%, negative = inhibition) at 10uM” value is recorded as 7.99%.

With `CC(=O)N(C)c1ccc(NS(=O)(=O)Cc2ccccc2)cc1`, the “hERG current change (%, negative = inhibition) at 10uM” value worked out at -8.12%.

Regarding `O=C(CSc1nnc(-c2cccs2)n1C1CC1)NCC1CCCO1` (centres unmarked), the “hERG current change (%, negative = inhibition) at 10uM” value is recorded as -0.536%.

As for `COc1ccc(CCNC(=O)C(=O)NCC2CCCO2)cc1` (centres unmarked), the “hERG current change (%, negative = inhibition) at 10uM” value is on record as -0.535%. For the molecule `O=[N+]([O-])c1ccc(N2CCN(C(=S)Nc3ccccc3)CC2)cc1`, the “hERG current change (%, negative = inhibition) at 10uM” value is reported as -4.16%. For `O=C(c1ccncc1)N1CCN(C(=O)c2cccs2)CC1`, the “hERG current change (%, negative = inhibition) at 10uM” value is 6.46%.

In the case of `C/C(=N/N1CCN(Cc2ccccc2)CC1)c1ccc(Br)cc1`, the “hERG current change (%, negative = inhibition) at 10uM” value is on record as -19.9%. With `Cc1nn(C)c(C)c1S(=O)(=O)N(CC(=O)Nc1ccccn1)c1ccc(C(C)C)cc1`, the “hERG current change (%, negative = inhibition) at 10uM” value amounted to -7.4%. Consider `COc1ccc(OCCN(C)Cc2ccccc2)cc1`, for which the “hERG current change (%, negative = inhibition) at 10uM” value is listed as -41.9%.

For `Cc1cccc(NC(=O)CSc2ccc(-c3ccco3)nn2)c1`, the “hERG current change (%, negative = inhibition) at 10uM” value was -59.5%. Then `COc1ccccc1CNC(=O)CN1C(=O)c2ccccc2S1(=O)=O`, with 12.7%; and `Cc1csc(NC(=O)CSc2nncn2C)n1`, with 19%; and `COc1ccc(C2=NOC(Cn3nc(C(=O)NCC4CC4)cc3-c3ccccc3)C2)cc1` (centres unmarked), with -65%. With `Cc1ccc(N2C(=O)CC(N3CCc4ccccc43)C2=O)cc1Cl` (centres unmarked), the “hERG current change (%, negative = inhibition) at 10uM” value was 15.6%. In the case of `N/C(=N\O)c1ccc([N+](=O)[O-])s1` it was 11%.

Turning to `N/C(=N\OC(=O)CSc1ccccc1)c1ccncc1`, the “hERG current change (%, negative = inhibition) at 10uM” value is recorded as 0.55%. Turning to `O=C(Cn1cc(-c2nnnn2-c2ccc(Cl)cc2)c(=O)c2ccccc21)c1ccccc1`, the “hERG current change (%, negative = inhibition) at 10uM” value is given as 4.29%. For the molecule `O=C(NC1CCCN(Cc2ccccc2F)C1)c1cccc(N2CCCC2=O)c1` (centres unmarked), the “hERG current change (%, negative = inhibition) at 10uM” value is listed as 4.16%. Consider `Cc1cc(C)nc(SCC(=O)NN)n1`, for which the “hERG current change (%, negative = inhibition) at 10uM” value is 21.1%. Then `COc1ccc(Br)cc1CN(C)C(=O)Cc1ccc(S(=O)(=O)N2CCOCC2)s1`, with -70.4%; and `CC(Oc1ccccc1)C(=O)N(CCC1=CCCCC1)c1c(N)n(Cc2ccccc2)c(=O)[nH]c1=O` (centres unmarked), with -48.6%; and `NS(=O)(=O)c1ccc(CCNC(=O)c2ccc(-c3ccccc3)cc2)cc1`, with 9.92%. With `CC(C)C[C@@H](CO)N1CCN(CCCc2ccccc2)CCC1=O`, the “hERG current change (%, negative = inhibition) at 10uM” value was -31.1%. In the case of `CC(C)OCCCNc1ncnc2c1nc1n2CCCC1`, the “hERG current change (%, negative = inhibition) at 10uM” value is on record as -72.6%. Regarding `O=C(Cc1cc(=O)[nH][nH]1)N/N=C/C=C/c1ccccc1`, the “hERG current change (%, negative = inhibition) at 10uM” value was 8.93%.

Consider `O=C(N[C@@H]1C[C@H]2CC[C@@H]1C2)c1ccco1`, for which the “hERG current change (%, negative = inhibition) at 10uM” value turned out to be 4.88%. Regarding `Cc1onc(-c2ccccc2)c1C(=O)NNC(=S)NC(=O)/C=C/c1ccccc1`, the “hERG current change (%, negative = inhibition) at 10uM” value is recorded as 16.2%. On to `COc1cc(CNCCc2ccccc2)cc(Cl)c1OCc1ccccc1.Cl`, for which the “hERG current change (%, negative = inhibition) at 10uM” value is -18.7%. In the case of `CCN1CCN(CC(=O)Nc2sc3c(c2C#N)CCC3)CC1`, the “hERG current change (%, negative = inhibition) at 10uM” value is -18.1%. For `Br.COCCn1c(-c2ccccc2)csc1=Nc1cccnc1`, the “hERG current change (%, negative = inhibition) at 10uM” value is on record as -68.3%. Consider `O=[N+]([O-])c1cccc(-c2c(-c3ccccc3)ncc3cc(F)ccc23)c1`, for which the “hERG current change (%, negative = inhibition) at 10uM” value is recorded as 0.428%. Then `Cc1cccc(NC(=O)CNC(=O)COc2ccc(-c3ccc(C#N)cc3)cc2)c1C`, with 4.86%; and `O=S(=O)(c1ccc2c(c1)OCCO2)N1CCC(c2nc3ccccc3[nH]2)CC1`, with 3.43%; and `CCc1nc(SCC(=O)Nc2nnc(CC)s2)c2c(C)c(C)sc2n1`, with 8.99%.

Regarding `Cc1oc(-c2ccc(Cl)cc2)nc1CN1CCCC(C(=O)NCCCN2CCOCC2)C1` (centres unmarked), the “hERG current change (%, negative = inhibition) at 10uM” value is listed as -19.4%. On to `CN(CC(=O)Nc1ccc(Cl)c(Cl)c1)C(=O)CC1OC(=O)c2ccccc21` (centres unmarked), for which the “hERG current change (%, negative = inhibition) at 10uM” value is listed as -70.3%. `COc1ccc(NC(=O)CCNS(=O)(=O)c2ccc3c(c2)c(=O)n(C)c(=O)n3C)cc1`: the “hERG current change (%, negative = inhibition) at 10uM” value turned out to be -2.03%.
